An excerpt weighted towards active compounds, which were near 10% of everything screened.
CtBP-E1A blk: qHTS Assay for Inhibitors of the CtBP/E1A Interaction; CtBP / adenovirus E1A interaction (AlphaScreen); AlphaScreen GST-E1A/His-CtBP binding, 1536-well; hits give low values; activity change, % (test concentration not listed); 340,000 tested, 0.49% active; AID 651724, 2012; in the data active = activity change below about -65%; inconclusive = mostly about -30% to -63%; note: % is set by controls: 0 for no effect and ±100 for the full control effect
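Protein mix (5X: 125 nM each GST-E1A, His-CtBP) was incubated with pinned compound 2 h at 37 deg C in dark, in 50 mM Tris pH 8.0 buffer with 300 mM NaCl. Glutathione donor and nickel acceptor beads followed; AlphaScreen signal read after 1 h.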
JMJD2A Tudor inh: qHTS Assay for Inhibitors of JMJD2A-Tudor Domain. Potency, µM (series often up to 114 µM), for the others: top-dose activity change, negative = inhibition, actives largely listed as inhibitors. Lysine-specific demethylase 4A (Homo sapiens), O75164. AID 504339, 2011. AlphaScreen JMJD2A-Tudor / H3K4me3 peptide binding. 390,000 tested, 4.4% active; note: potency is the fitted concentration of half-maximal effect; % is set by controls: 0 for no effect and ±100 for the full control effect; nearly all actives have a fitted effect of over 50% in size
Target sequence (O75164 whole entry, looked up, the tested form may be a part): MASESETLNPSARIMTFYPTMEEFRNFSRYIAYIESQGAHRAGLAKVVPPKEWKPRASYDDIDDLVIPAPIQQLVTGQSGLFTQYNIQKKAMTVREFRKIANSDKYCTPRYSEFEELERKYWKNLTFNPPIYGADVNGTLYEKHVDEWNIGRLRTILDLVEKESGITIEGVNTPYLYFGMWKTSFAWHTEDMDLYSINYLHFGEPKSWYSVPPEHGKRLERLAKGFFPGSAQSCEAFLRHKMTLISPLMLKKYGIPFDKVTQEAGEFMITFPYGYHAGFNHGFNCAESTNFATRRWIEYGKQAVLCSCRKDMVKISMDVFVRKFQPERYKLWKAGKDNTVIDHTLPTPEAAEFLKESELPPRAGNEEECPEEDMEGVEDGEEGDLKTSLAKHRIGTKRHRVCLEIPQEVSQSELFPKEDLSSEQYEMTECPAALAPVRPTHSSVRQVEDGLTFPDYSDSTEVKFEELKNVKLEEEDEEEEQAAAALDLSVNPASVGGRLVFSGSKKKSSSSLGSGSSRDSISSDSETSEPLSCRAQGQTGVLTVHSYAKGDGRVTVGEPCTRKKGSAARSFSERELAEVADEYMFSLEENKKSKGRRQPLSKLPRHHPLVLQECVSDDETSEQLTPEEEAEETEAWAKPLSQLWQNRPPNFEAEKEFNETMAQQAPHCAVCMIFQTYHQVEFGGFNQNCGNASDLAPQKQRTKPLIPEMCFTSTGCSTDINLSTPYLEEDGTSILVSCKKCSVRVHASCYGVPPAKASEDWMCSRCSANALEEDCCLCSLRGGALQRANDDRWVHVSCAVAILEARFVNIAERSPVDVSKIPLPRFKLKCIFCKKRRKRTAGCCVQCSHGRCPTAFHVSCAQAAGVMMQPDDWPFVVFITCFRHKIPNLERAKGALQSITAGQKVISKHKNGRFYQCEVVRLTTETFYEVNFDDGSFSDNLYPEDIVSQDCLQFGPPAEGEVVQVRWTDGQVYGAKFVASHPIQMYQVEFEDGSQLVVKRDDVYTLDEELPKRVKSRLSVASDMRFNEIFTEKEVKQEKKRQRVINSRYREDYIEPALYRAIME
HP1b chromo inh: HTS for Inhibitors of HP1-beta Chromodomain Interactions with Methylated Histone Tails. Chromobox protein homolog 1 (Homo sapiens), P83916. AlphaScreen HP1-beta / biotin-H3K9me3 peptide binding. Potency, µM (titrated, usually from 114 µM), without a hit: top-dose activity change, negative = inhibition, actives largely listed as inhibitors. 390,000 tested, 0.56% active; note: potency is the fitted concentration of half-maximal effect; nearly all actives have a fitted effect of over 70% in size
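AlphaScreen: HP1-beta (50 nM) preformed 30 min with biotin-H3(1-18)K9me3 peptide (50 nM) in PBS pH 7.4, 0.01% Tween-20. Compound added for 30 min at RT, then streptavidin donor/nickel chelate acceptor beads (10 ug/mL) for 30 min.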
BAZ2B block: qHTS Assay for Inhibitors of BAZ2B; 360,000 tested, 4.4% active; Bromodomain adjacent to zinc finger domain protein 2B (Homo sapiens), Q9UIF8; Potency, µM (highest dose often 114 µM), inactives show at the highest dose activity change, negative = inhibition, most hits filed as inhibitors; AID 504333, 2011; AlphaScreen BAZ2B-H3K14Ac peptide displacement; note: potency is the fitted concentration of half-maximal effect; % is set by controls: 0 for no effect and ±100 for the full control effect; nearly all actives have a fitted effect of over 60% in size
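Compounds, titrated to a top concentration of 110 uM, were incubated 30 min at room temperature with preformed BAZ2B/acetyl-K14 H3 peptide complex (50 nM each). Proximity signal was measured by AlphaScreen after 20 min with beads.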
Six1-Eya2 blk: qHTS Assay for Inhibitors of the Six1/Eya2 Interaction; 360,000 tested, 0.56% active; activity change, % (concentration not given with the values); AID 651725, 2012; Homeobox protein SIX1 (Homo sapiens) + Protein phosphatase EYA2 (Homo sapiens), …; AlphaScreen GST-Six1/His-Eya2 binding, biochemical; hits give low values; in the data active = activity change below about -65%; inconclusive = mostly about -30% to -63%; note: % is set by controls: 0 for no effect and ±100 for the full control effect
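Compounds are tested against tagged Six1 and Eya2 proteins bridged by glutathione donor and nickel acceptor beads; after a one-hour incubation at 37 °C without light, AlphaScreen emission is recorded.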
G9a inh: qHTS Assay for Inhibitors of Histone Lysine Methyltransferase G9a; Histone-lysine N-methyltransferase EHMT2 (Homo sapiens), Q96KQ7; G9a H3K9 monomethylation, AlphaScreen, 2 h; 350,000 tested, 8.8% active; Potency, µM (doses to about 102 µM), for the others: at the highest dose activity, negative = inhibition, actives largely listed as inhibitors; note: potency is the fitted concentration of half-maximal effect; % is set by controls: 0 for no effect and ±100 for the full control effect; nearly all actives have a fitted effect of over 75% in size
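Quantitative HTS format: methyltransferase activity on a biotin-tagged H3K9 peptide is measured by AlphaScreen, using a rabbit anti-monomethyl-H3K9 antibody with streptavidin donor and anti-IgG acceptor beads. Final levels are 20 nM enzyme, 500 nM peptide, 20 uM SAM; 2 h RT.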
* = called active by the depositor; u = inconclusive; x = no result shown; [ ] = another dose, or the depositor's remark. Unless noted, calls come from the whole dose curve; as a rule, active = well fitted inhibition curve with a large enough effect; inconclusive = small, poorly fitted or top-dose-only effect; inactive = no such curve, though single readings can be large or run the other way.

SMILES | CtBP-E1A blk | JMJD2A Tudor inh | HP1b chromo inh | BAZ2B block | Six1-Eya2 blk | G9a inh
OC(c1cc(F)cc(Cl)c1)c1ncc(-c2ccccc2Cl)[nH]1 (stereo not drawn) | -12 | x | x | x | -14 | x
CCCCN(C(=O)CSc1nnc2ccccn12)c1c(N)n(Cc2ccccc2)c(=O)[nH]c1=O | -1 | -6% | 12% | 4% | 4 | u
CCc1nnc(NC(=O)[C@@H](NC(=O)c2ccc(C(C)(C)C)cc2)C(C)C)s1 | -12 | -29% | 16% | -3% | -8 | -5%[59 µM]
O=C(/C=C/c1ccco1)N(Cc1ccccc1)C1CCS(=O)(=O)C1 (stereo not drawn) | -4 | -15% | 26% | -28% | 2 | 35µM*
O=[N+]([O-])c1cc(-c2ccc(/C=N/c3nc4ccccn4c3-c3ccco3)o2)ccc1Cl | -10 | u | -17% | 45µM* | -25 | 13µM*
Cc1ccc(NC(=O)NC2OC(=O)c3ccccc32)cc1 (stereo not drawn) | 4 | -15% | 2% | x | 7 | x
Cc1ccc2sc(N(CCCN(C)C)C(=O)CCS(=O)(=O)c3ccccc3)nc2c1C | 2 | -1% | 48% | -31% | 4 | 16µM*
COc1ccc(N=C2C(=O)Nc3ccc(C)c(Br)c32)cc1 | x | u | u | 6.3µM* | 9 | 11µM*
Cc1nn(C)c(C)c1S(=O)(=O)N(CC(=O)Nc1ccc(F)cc1F)c1ccc(C(C)C)cc1 | x | -8% | 28% | -6% | x | -22%[59 µM]
O=C(NCCO)Nc1ccc2nsnc2c1 | x | -3% | 27% | -3% | 5 | -1%
Cc1ccc(C(=O)NC(=S)Nc2c(C)ccc3nsnc23)cc1 | -1 | -26% | 3% | -38% | -7 | 11µM*
O=C(C1=C(O)C(=O)N(CCN2CCOCC2)C1c1ccc(F)cc1)c1cccs1 (stereo not drawn) | -1 | -9% | 35% | 10% | -2 | 71µM*
CCCC(CCC(=O)Nc1cc([N+](=O)[O-])ccc1O)C(=O)O (stereo not drawn) | -13 | -6% | -4% | 56µM* | -11 | u
Cc1ccc(C)c(-n2c(-c3ccco3)n[nH]c2=S)c1 | 5 | 8.9µM* | -23% | x | 6 | x
CCCCOC(=O)C(C)c1c(C)[nH]c(=S)[nH]c1=O (stereo not drawn) | 5 | 2% | 43% | -33% | 0 | 40µM*
Cc1cc(C)n2ncc(C(=O)NC(C)C)c2n1 | x | -16% | x | x | x | x
O=C(c1ccc(OCCCc2cnc[nH]2)cc1)C1CC1 | x | x | x | x | x | 18%[59 µM]
Cc1ccc(Cl)cc1NC(=O)c1oc2ccc(S(=O)(=O)N3CCC4(CC3)OCCO4)cc2c1C | x | -8% | 27% | 3% | x | 8%[59 µM]
O=C(O)CCc1ccc(-c2ccc(Br)cc2)n1Cc1ccco1 | -10 | 79µM* | -16% | 50µM* | -12 | u
COC(=O)C/C=C/[C@@H](C)[C@@H](/C=N/OC[C@@H](C)[C@H](OCc1ccccc1)C(C)C)NS(=O)(=O)c1ccc(C)cc1 | x | x | x | -1% | x | 25%
COc1ccc(NC(=O)COc2ccc(C)c(C)c2)cc1S(=O)(=O)N1CCCCC1 | -13 | -12% | 31% | 2% | -21 | 56µM*
O=C(O)c1ccc2c(c1)C(=O)N([C@H](Cc1ccc(O)c(O)c1)C(=O)O)C2=O | x | 89µM* | x | u | x | 2µM*
CC1=Nc2ccc(C)cc2/C1=C/c1c(N)n2c(S(=O)(=O)C(C)C)nsc2nc1=O | -3 | -31% | 15% | -36% | u | 50µM*
CC(=O)c1cccc(NC(=O)CCc2c(C)nc3nc(CN)nn3c2C)c1 | x | u | 21% | 50µM* | x | 16µM*
O=S(=O)(NCCc1ccccc1)c1ccccc1Br | x | 6% | 30% | x | x | x
SMILES | CtBP-E1A blk | JMJD2A Tudor inh | HP1b chromo inh | BAZ2B block | Six1-Eya2 blk | G9a inh
Cc1ccc(NC(=O)CN2C(=O)CC(c3ccc(C)c(C)c3)=Nc3ccccc32)cc1 | x | -20% | 9% | -3% | x | -1%[59 µM]
CCOC(=O)c1sc(NC(=O)c2cc(-c3ccccc3C)nc3ccccc23)c(C#N)c1C | 7 | -34%[11.4 µM] | 6.3µM* | -7% | -2 | 1.6µM*
O=C(OC1C[C@@H]2CC3C[C@H](C1)N2CC3=O)c1c[nH]c2ccccc12 (stereo partly drawn) | x | x | x | x | x | -49%[2.33 µM]
COc1ccc(Nc2nc(Cl)nc(N3CCN(c4ccc(OC)cc4)CC3)n2)cc1 | x | x | x | 8.9µM* | x | u
Cc1cc(N2CCN(C(C(=O)NC3CCCC3)c3ccco3)CC2)c2ccccc2n1 (stereo not drawn) | -2 | x | x | x | -2 | x
O=C(O)CCn1c(=O)sc2ccccc21 | -11 | -17% | 16% | -3% | 1 | 12%[2.33 µM]
CC(NC(=O)c1cccs1)c1n[nH]c(=S)n1C (stereo not drawn) | 3 | 8.9µM* | -11% | 5% | 2 | u
COCCCn1c(=O)/c(=C\c2ccccc2OC(C)C)s/c1=C(/C#N)C(=O)Nc1ccc(C(=O)O)cc1 | -4 | u | -15% | 50µM* | 1 | 45µM*
CC(C)=CCOc1ccc2ccc(=O)oc2c1 | 11 | 4% | 49% | 10% | -6 | 7%[12.7 µM]
CCn1c(SCC(=O)c2ccc(OC)cc2)nnc1C(C)NC(=O)c1ccc(OC)cc1 (stereo not drawn) | 0 | -15% | 25% | -6% | 0 | 45µM*
Cc1sc(NC(=O)C2CCCC2)c(C#N)c1C | 0 | -19% | u | -1% | 7 | 7.1µM*
CCC1(c2ccccc2)NC(=O)N(CC(=O)N(C)CC(=O)Nc2ccc(F)c(F)c2F)C1=O (stereo not drawn) | -1 | -8% | 3% | -4% | 6 | 3%[0.501 µM]
Cc1ccc(CSc2nc(=O)c3c(C)cc(C)nc3n2C2CC2)cc1 | x | -17% | 38%[57 µM] | 18% | x | 4%[59 µM]
CCCCC1OC2(C)OC(=N)C1(C#N)C(C#N)(C#N)C2c1ccccc1 (stereo not drawn) | -3 | -15% | 18% | 2% | 10 | 45µM*
O=C(O)c1cc2c(ccc3ccccc32)oc1=O | x | x | x | -2% | x | u
COc1ccc(NC(=O)C2CCN(S(=O)(=O)c3ccc4c(c3)CCCC(=O)N4)CC2)cc1OC | x | -2% | 34% | 7%[57.1 µM] | x | 1%[59 µM]
CCC(=O)Nc1ccccc1Oc1ccccc1 | 4 | 56µM* | u | 10% | 1 | 5%[59 µM]

Assay outcomes as filed in PubChem BioAssay.
